The source made the active and inactive calls. How the source made its calls: active means hit-call score of the fitted dose curve at least 0.9, where 1 is the maximum; inactive means score below 0.9.
What was measured:
[1] = read-out: Interleukin-8 (IL8), CXCL8 (gene 3576); test: BSK_CASM3C_IL8: BioMAP Diversity Plus: CASM3C Assay for Interleukin-8 (IL8) Biomarker Activity (AID 2283042); settings: primary human coronary artery smooth muscle cells; actives raise or lower the signal;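 further: IL-8 protein level quantified by ELISA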
[2] = read-out: Human Leukocyte Antigen - DR isotype (HLADR), HLA-DRA (gene 3122); test: BSK_CASM3C_HLADR: BioMAP Diversity Plus: CASM3C Assay for Human Leukocyte Antigen - DR isotype (HLADR) Biomarker Activity (AID 2283043); settings: primary human coronary artery smooth muscle cells; actives raise or lower the signal;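 further: cell-surface HLA-DR protein level quantified by ELISA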
[3] = read-out: Macrophage colony-stimulating factor (MCSF), CSF1 (gene 1435); test: BSK_CASM3C_MCSF: BioMAP Diversity Plus: CASM3C Assay for Macrophage colony-stimulating factor (MCSF) Biomarker Activity (AID 2283044); settings: primary human coronary artery smooth muscle cells; actives raise or lower the signal;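 further: M-CSF protein amount quantified by ELISA after 24 h exposure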
[4] = read-out: Low-density lipoprotein receptor (LDLR), LDLR (gene 3949); test: BSK_CASM3C_LDLR: BioMAP Diversity Plus: CASM3C Assay for Low-density lipoprotein receptor (LDLR) Biomarker Activity (AID 2283045); settings: primary human coronary artery smooth muscle cells; actives raise or lower the signal;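 further: LDLR protein level on the cell surface quantified by ELISA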
[5] = read-out: Monocyte Chemoattractant Protein-1 (MCP1), CCL2 (gene 6347); test: BSK_CASM3C_MCP1: BioMAP Diversity Plus: CASM3C Assay for Monocyte Chemoattractant Protein-1 (MCP1) Biomarker Activity (AID 2283046); settings: primary human coronary artery smooth muscle cells; actives raise or lower the signal;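 further: MCP-1 level quantified by ELISA 24 h after dosing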
[6] = BSK_CASM3C_Proliferation: Cell Proliferation Assessment in the BioMAP Diversity Plus: CASM3C Assay (AID 2283047); settings: primary human coronary artery smooth muscle cells;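 further: sulforhodamine B total protein stain as relative cell number at 560 nm; sub-confluent cells exposed 48 h before staining; fitted both ways against DMSO so gain or loss of cell number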
[7] = read-out: Monokine induced gamma interferon (MIG), CXCL9 (gene 4283); test: BSK_CASM3C_MIG: BioMAP Diversity Plus: CASM3C Assay for Monokine induced gamma interferon (MIG) Biomarker Activity (AID 2283048); settings: primary human coronary artery smooth muscle cells; actives raise or lower the signal;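 further: MIG protein level measured by ELISA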
[8] = read-out: serum amyloid A (SAA), SAA1 (gene 6288); test: BSK_CASM3C_SAA: BioMAP Diversity Plus: CASM3C Assay for serum amyloid A (SAA) Biomarker Activity (AID 2283049); settings: primary human coronary artery smooth muscle cells; actives raise or lower the signal;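 further: SAA protein level quantified by ELISA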
[9] = BSK_CASM3C_SRB: Viability Assessment in the BioMAP Diversity Plus: CASM3C Assay (AID 2283050); settings: primary human coronary artery smooth muscle cells;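 further: cells exposed to compound for 24 h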
[10] = read-out: Thrombomodulin, THBD (gene 7056); test: BSK_CASM3C_Thrombomodulin: BioMAP Diversity Plus: CASM3C Assay for Thrombomodulin Biomarker Activity (AID 2283051); settings: primary human coronary artery smooth muscle cells; actives raise or lower the signal;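 further: thrombomodulin protein level measured by ELISA 24 h after dosing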
[11] = read-out: Tissue Factor, F3 (gene 2152); test: BSK_CASM3C_TissueFactor: BioMAP Diversity Plus: CASM3C Assay for Tissue Factor Biomarker Activity (AID 2283052); settings: primary human coronary artery smooth muscle cells; actives raise or lower the signal;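 further: cell surface tissue factor protein level read by ELISA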
[12] = read-out: Interferon-gamma inducible Protein 10 (IP10), CXCL10 (gene 3627); test: BSK_hDFCGF_IP10: BioMAP Diversity Plus: hDFCGF Assay for Interferon-gamma inducible Protein 10 (IP10) Biomarker Activity (AID 2283053); settings: primary human foreskin fibroblasts; actives raise or lower the signal
Method in brief: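 Primary human foreskin fibroblasts exposed to chemicals for 24 h. IP-10 measured by ELISA; changes fitted bidirectionally against DMSO baseline.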

[13] = read-out: Urokinase-type plasminogen activator receptor (uPAR), PLAUR (gene 5329); test: BSK_CASM3C_uPAR: BioMAP Diversity Plus: CASM3C Assay for Urokinase-type plasminogen activator receptor (uPAR) Biomarker Activity (AID 2283054); settings: primary human coronary artery smooth muscle cells; actives raise or lower the signal;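 further: cell-surface uPAR protein level quantified by ELISA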
[14] = read-out: Vascular cell adhesion molecule 1 (VCAM1), VCAM1 (gene 7412); test: BSK_CASM3C_VCAM1: BioMAP Diversity Plus: CASM3C Assay for Vascular cell adhesion molecule 1 (VCAM1) Biomarker Activity (AID 2283055); settings: primary human coronary artery smooth muscle cells; actives raise or lower the signal;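 further: VCAM-1 protein level quantified by ELISA on the cells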
[15] = read-out: Epidermal growth factor receptor (EGFR), EGFR (gene 1956); test: BSK_hDFCGF_EGFR: BioMAP Diversity Plus: hDFCGF Assay for Epidermal growth factor receptor (EGFR) Biomarker Activity (AID 2283057); settings: primary human foreskin fibroblasts; actives raise or lower the signal
Method in brief: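 Primary human foreskin fibroblasts (hDFCGF system), sampled 24 h after dosing; EGFR quantified by ELISA. Bidirectional fit relative to DMSO baseline; SRB total-protein staining in parallel cultures for cytotoxicity.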

[16] = BSK_hDFCGF_Proliferation: Cell Proliferation Assessment in the BioMAP Diversity Plus: hDFCGF Assay (AID 2283059); settings: primary human foreskin fibroblasts;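 further: curves fitted for both rise and fall of signal versus DMSO baseline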
Method in brief: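 Steps: dose primary human dermal fibroblasts (foreskin); […] fix in 10% TCA; stain with 0.1% SRB; read 560 nm; fit gain or loss of signal against DMSO.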

[17] = read-out: Macrophage colony-stimulating factor (MCSF), CSF1 (gene 1435); test: BSK_hDFCGF_MCSF: BioMAP Diversity Plus: hDFCGF Assay for Macrophage colony-stimulating factor (MCSF) Biomarker Activity (AID 2283060); settings: primary human foreskin fibroblasts; actives raise or lower the signal
Method in brief: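 M-CSF levels, determined by ELISA, are taken at 24 h after dosing human skin fibroblasts. Responses in either direction are fitted with DMSO serving as the baseline.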

[18] = read-out: Collagen III, COL3A1 (gene 1281); test: BSK_hDFCGF_CollagenIII: BioMAP Diversity Plus: hDFCGF Assay for Collagen III Biomarker Activity (AID 2283056); settings: primary human foreskin fibroblasts; actives raise or lower the signal
Method in brief: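 Cells: human foreskin fibroblasts, primary. Dosing followed by 24 h incubation, then ELISA for collagen III. Both increases and decreases scored relative to DMSO.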

[19] = read-out: Interleukin-8 (IL8), CXCL8 (gene 3576); test: BSK_hDFCGF_IL8: BioMAP Diversity Plus: hDFCGF Assay for Interleukin-8 (IL8) Biomarker Activity (AID 2283058); settings: primary human foreskin fibroblasts; actives raise or lower the signal
Method in brief: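 IL-8 levels from compound-treated primary human fibroblasts were read by ELISA at 24 h, with DMSO serving as baseline for bidirectional fitting.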

Measured: AC50

O=[N+]([O-])c1ccc(O)cc1
not listed: [18] | [19]
inactive: all other assays above

c1ccc2c(c1)Cc1ccccc1-2
not listed: [16] | [18] | [19]
inactive: all other assays above

O=c1c(-c2ccc(O)cc2)coc2cc(O)ccc12
not listed: [16] | [19]
inactive: all other assays above

C#C[C@]1(O)CC[C@H]2[C@@H]3CCC4=CC(=O)CC[C@@H]4[C@H]3CC[C@@]21C
not listed: [6] | [16]
inactive: all other assays above

CN(C)C=O
not listed: [16] | [18] | [19]
inactive: all other assays above

CCC(C)(C)C1CCC(O)CC1 (configuration not stated)
not listed: [19]
inactive: all other assays above

O=C(O)Cc1cc(I)c(Oc2cc(I)c(O)c(I)c2)c(I)c1
active: [12] 8.02 µM | [14] 13.4 µM | [18] 4.05 µM | [15] 7.78 µM | [19] 22.2 µM | [16] 13.4 µM | [17] 14 µM
inactive: all other assays above

O=C(O)c1ccccc1C(c1ccc(O)cc1)c1ccc(O)cc1
not listed: [16]
inactive: all other assays above

CCc1ccc(CCOc2ccc(CC3SC(=O)NC3=O)cc2)nc1 (configuration not stated)
not listed: [18] | [19]
inactive: all other assays above

CCCCCCC(=O)O
not listed: [18] | [19]
inactive: all other assays above

Source: PubChem BioAssay (EPA / NIEHS)
